The campaign covered roughly 10,000 compounds. About 25 (0.2%) were called active. Shown is part of a subset that was picked to be rich in actives. Unmarked numbers belong to inactive results.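 Rule for the calls: active = compound among top-ranked inhibitors of TNF-induced VCAM-1 adhesion protein staining, with the hit upheld by image or statistical review; inactive = the rest, including hits rejected on review.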
Assay: suppression of endothelial VCAM-1 upregulation – cell-based, plate reader, pooled HUVEC, TNFa stimulus (AID 454)
Details: HUVEC TNFa-induced VCAM-1 surface immunofluorescence; stronger effect = higher value,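 compound tested at 5 µM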

SMILES	inhibition
CCC(C(=O)NC(C)CCc1ccco1)n1nc(C)n2c(cc3occc32)c1=O (centres undefined)	inactive
COCC(C)NC(=O)CCS(=O)(=O)c1nc(-c2ccc(OC)cc2)cc(C(F)(F)F)n1 (centres undefined)	91.4% (active)
O=C1c2ccccc2C(Nc2ccc3nc(-c4cccnc4)[nH]c3c2)N1Cc1ccco1 (centres undefined)	79.2% (active)
COc1ccc(C(=O)Cn2nnc(-c3cccs3)n2)cc1	inactive
Cn1cccc1Cc1nnc(SCC(=O)N2CCOCC2)n1-c1ccc(F)cc1	inactive
COc1ccc(CCn2c(N)c(C#N)c3nc4ccccc4nc32)cc1OC	inactive
COc1ccc(CNc2oc(-c3cccc4ccccc34)nc2C#N)cc1	inactive
CCC1CCCCN1S(=O)(=O)c1ccc(C(=O)Nc2nnc(-c3ccccc3Cl)o2)cc1 (centres undefined)	inactive
COc1cc(/C=C/C(=O)CC(=O)/C=C/c2ccc(O)c(OC)c2)ccc1O	85.5% (active)
CCOC(=O)c1sc(Nc2nc3c(OC)cccc3s2)nc1C	73.7% (active)
O=C(Cn1cnc2ccccc2c1=O)NCCC(=O)N1CCN(c2ccccc2)CC1	inactive
CN(C)S(=O)(=O)c1ccc(Oc2ccc(S(=O)(=O)N(C)C)cc2)cc1	inactive
Cc1cc(-n2c(C)cc(C(=O)CSc3nnnn3-c3ccc(Cl)cc3)c2C)no1	inactive
Cn1c(C(=O)NCCN2CCN(c3ccccc3F)CC2)cc2c(=O)n(C)c3ccccc3c21	inactive
C#CCNc1c(C)c(C)nc2ncnn12	inactive
CCOc1cccc(Oc2ccc(C(F)(F)F)cn2)c1	inactive
CCOC(=O)C(NC(=O)CC)(Nc1ccc(S(=O)(=O)Nc2onc(C)c2C)cc1)C(F)(F)F (centres undefined)	inactive
Cc1ccccc1-c1nc(CN2CCC(C(=O)NCc3cccnc3)CC2)c(C)o1	inactive
CCOc1cc(-c2nc3ccccn3c2NCC2CCCO2)ccc1O (centres undefined)	inactive
Cn1c(=O)c2c(nc(NCCCO)n2CCc2ccccc2)n(C)c1=O	inactive
O=C(c1ccccc1)c1ccc(N2CCOCC2)c(NC(=O)c2ccco2)c1	inactive
CCOc1ccccc1NC(=O)CCN1CCN(S(=O)(=O)c2ccc(Br)cc2)CC1	inactive
O=S(=O)(Cc1ccc(Cl)cc1)Nc1ccc2c(c1)OCO2	inactive
CCOC(=O)c1ccccc1NC1CC(=O)N(c2ccccc2C)C1=O (centres undefined)	inactive

SMILES	inhibition
CS(=O)(=O)c1ncc(Cl)c(C(=O)Nc2ccc(N3CCOCC3)cc2)n1	97.8% (active)
CC(=O)Oc1ccc(CCC(C)OC(C)=O)cc1 (centres undefined)	inactive
Cc1c(C)c2ccc(OC3CCCCC3=O)cc2oc1=O (centres undefined)	inactive
Cn1c(SCc2cccc3ccccc23)nnc1-c1ccco1	inactive
C[C@]12CC[C@H]3[C@@H](CCC4=CC(=O)CC[C@@]43C)[C@@H]1CC[C@@H]2C(=O)CO	inactive
CCOC(=O)N1CCN(C(=O)COc2cc(=O)n(C)c3ccccc23)CC1	inactive
Cc1nnc(NC(=O)C2CCCO2)s1 (centres undefined)	inactive
Cc1ccc(-c2nc3cnccn3c2Nc2ccc3c(c2)OCO3)o1	inactive
CC(=O)OCC(=O)[C@H]1CC[C@H]2[C@@H]3CCC4=CC(=O)CC[C@]4(C)[C@H]3CC[C@]12C	inactive
CCOC(=O)c1ccccc1NC(=O)c1ccc2c(=O)n3c(nc2c1)CCCCC3	inactive
CCOc1cc(C2Nc3ccccc3C(=O)N2c2ccccc2OC)ccc1O (centres undefined)	inactive
CCc1ccccc1NC(=O)CN(c1cccc(OC)c1)S(C)(=O)=O	inactive
COc1ccc(C(=O)N2CCN(c3nc4cc(C)ccc4cc3C#N)CC2)c(OC)c1	inactive
C/C(NC1CCCC1)=C(/C#N)C(N)=O	inactive
Clc1cccc(-c2nnc3sc(-c4ccccc4)nn23)c1	inactive
CCc1ccc2[nH]c(=O)c(C(c3nnnn3CC3CCCO3)N3CCN4CCCC4C3)cc2c1 (centres undefined)	inactive
Cn1nc(-c2ccc(N3CCCCC3)c(NC(=O)c3ccco3)c2)c2ccccc2c1=O	83.4% (active)
CN(c1ccc(OCc2nnc(-c3ccccc3)o2)cc1)S(=O)(=O)c1ccccc1	inactive
CCc1nc(C)c(C#N)c2cc(OC)c(OC)cc12	inactive
Cc1cc(C)n(-c2nc3ccccc3c(=O)n2OCCOc2ccccc2)n1	inactive
Cc1cc(NC(=O)c2cc(-c3ccco3)on2)n(-c2ccccc2)n1	inactive
CCCc1cc(Nc2cccc(OC)c2)n2ncnc2n1	inactive
COc1ccc(C(=O)Cn2c(N3CCCCC3)nc3c2c(=O)n(C)c(=O)n3C)cc1OC	inactive
Cn1c(=O)cc(OCCCC(=O)Nc2ccc3c(c2)OCCO3)c2ccccc21	inactive

SMILES	inhibition
CCNC(=O)C1CC(=O)N(Cc2ccc3c(c2)OCO3)C(=Nc2ccc(OCC)cc2)S1 (centres undefined)	inactive
Cc1nnc(SCC(=O)NCc2ccccc2)s1	inactive
Clc1ccc(Cl)c(-c2nn3c(Cn4cnc5ccccc54)nnc3s2)c1	inactive
Cc1nnc(SCCn2c(N3CC(C)CC(C)C3)nc3c2c(=O)n(C)c(=O)n3C)s1 (centres undefined)	inactive
O=C(Nc1nc2c(s1)CCc1ccccc1-2)c1cccs1	inactive
CSc1ccccc1NC(=O)CN(c1ccccc1)S(=O)(=O)N(C)C	inactive
O=C(Nc1sccc1C(=O)NCc1ccco1)c1cccnc1	inactive
O=c1[nH]c2sc3c(c2c2nncn12)CCCC3	inactive
CCOC(=O)c1cc2c(=O)n3ccccc3nc2n(CC(C)C)c1=NC(=O)c1ccco1	inactive
COc1ccc(N(CC(=O)Nc2cc(C)ccc2C)S(=O)(=O)c2c(C)nn(C)c2C)cc1	inactive
COC(=O)CC1SCCNC1=O (centres undefined)	inactive
C1=CC2CC1CC2CN1CCN(c2ccccc2)CC1 (centres undefined)	inactive
O=C(O)c1[nH]c2ccc(Cl)cc2c1CC(=O)N1CCN(C(=O)c2ccco2)CC1	inactive
CO[C@H]1C[C@@H]2CC[C@@H](C)[C@@](O)(O2)C(=O)C(=O)N2CCCC[C@H]2C(=O)O[C@H]([C@H](C)C[C@@H]2CC[C@@H](O)[C@H](OC)C2)CC(=O)[C@H](C)C=C(C)[C@@H](O)[C@@H](OC)C(=O)[C@H](C)C[C@H](C)C=CC=CC=C1C	88.8% (active)
O=C(COC(=O)c1ccco1)NCc1cccs1	inactive
COc1ccccc1Nc1nc(N)nc(CN2CCN(c3ccccc3F)CC2)n1	inactive
COc1ccc(CN2C(=O)[C@@H]3C(c4ccc(F)cc4)=NO[C@@H]3C2=O)cc1	inactive
CCCCC(=O)NCCNc1nc2c(c(=O)n(C)c(=O)n2C)n1Cc1ccccc1	inactive
CCOC(=O)c1sc(NS(=O)(=O)c2ccc(NC(C)=O)cc2)nc1C	inactive
Cc1ccc(C)c2[nH]c(=O)c(CCNC(=O)c3ccc(S(=O)(=O)N(C)C)cc3)cc12	inactive
COc1ccc(C2=Nn3c(nnc3-c3ccccc3)SC2)cc1OC	inactive
CCC(C)NC(=O)CC1Oc2ccc(C)cc2NC1=O (centres undefined)	inactive
S=c1[nH]nc(-c2ccco2)n1-c1cccc2ccccc12	inactive
O=C(COc1ccccc1Cl)NCc1ccco1	inactive

SMILES	inhibition
CC(=O)NC(CCS(C)(=O)=O)C(=O)Nc1cccc2ccccc12 (centres undefined)	inactive
CCN1CCN(C(c2ccc(F)cc2)c2nnnn2Cc2cccs2)CC1 (centres undefined)	inactive
Cc1cc(C)nc(SCc2nnc(SCc3ccccc3Cl)o2)n1	inactive
CS(=O)(=O)N1CCc2cc(C(=O)N3CCCCC3)ccc21	inactive
O=S(=O)(Nc1ccccn1)c1ccc(Oc2ccccc2)cc1	inactive
CCc1oc2ccccc2c1C(=O)c1cc(Br)c(O)c(Br)c1	inactive
CCC(=O)N[C@@H]1CC(C(C)(C)NC(=O)CC)CC=C1C (some centres undefined)	inactive
O=C(CN(c1ccc(F)cc1)S(=O)(=O)c1ccc2c(c1)OCCO2)Nc1ccc2c(c1)OCO2	inactive
Cc1[nH]n(C(N)=S)c(=O)c1C(c1ccccc1)C(C#N)C#N (centres undefined)	inactive
CCN(CC)C(=O)c1ccc(O)c(OC)c1	inactive
O=C(NC1CC1)c1cccc(Nc2ccc(-c3ccc4c(c3)OCCO4)nn2)c1	inactive
Cc1cc2oc(=O)cc(CN3CCCCC3)c2cc1C(C)C	inactive
C=CS(=O)(=O)c1ccc(Oc2ccc(S(=O)(=O)C=C)cc2)cc1	100% (active)
CCOC(=O)CSc1nc2cccnc2n1-c1ccc(F)cc1	inactive
COc1ccc(-c2nc3c(c(=O)n(C)c(=O)n3C)n2CC2CC(c3ccccc3)=NO2)cc1OC (centres undefined)	73.1% (active)
CCCn1c(NC(=O)C2COc3ccccc3O2)nc2ccccc21 (centres undefined)	inactive
CC1CCCN(S(=O)(=O)c2ccc(C(=O)Nc3nnc(-c4ccccc4Cl)o3)cc2)C1 (centres undefined)	77.1% (active)
COc1ccc(CCNc2nc(N3CCOCC3)nc(N3CCOCC3)n2)cc1OC	inactive
CC(C)(C)C1=Nn2c(nnc2-c2n[nH]c3c2CCC3)SC1	inactive
COC(=O)c1[nH]c2ccccc2c1NC(=O)CN1CCC(C(N)=O)(N2CCCCC2)CC1	inactive
O=C(Cn1nc(-c2ccc(Cl)cc2)ccc1=O)NCCCN1CCN(Cc2ccccc2)CC1	inactive
Cc1cc(C)nc(NS(=O)(=O)c2ccc(NC(=O)Cn3c(=O)oc4ccccc43)cc2)n1	inactive
O=S1(=O)C=C(Sc2nnc(-c3ccccc3)o2)c2ccccc21	inactive
Cc1ccc(S(=O)(=O)N2CCCC2C(=O)n2nc(C)cc2C)cc1 (centres undefined)	inactive

SMILES	inhibition
Cc1cc(C)nc(NC(=O)c2ccc(OC(C)C)cc2)n1	inactive
COc1ccccc1CC(=O)NCc1ccc2c(c1)OCO2	inactive
COc1cccc(NC(=O)N2CCC(N3CCCCC3)CC2)c1	inactive
O=S1(=O)C=C(Sc2nc3ccccc3s2)c2ccccc21	110%
COc1ccc(S(=O)(=O)N2CN(Cc3ccco3)c3nc4ccccc4nc32)cc1	inactive
CCOC(=O)CS(=O)(=O)c1nc(-c2ccccc2)cc(C(F)(F)F)n1	inactive
COC(=O)C1=C(C)N(c2ccc(C(=O)OC)cc2)C(=O)C1	inactive
CC1(C)Cc2c(sc3c2c(=N)n(Cc2ccco2)c(=O)n3Cc2ccccc2)CO1	inactive
COc1cc(OC)c2c(c1)OC(c1ccc(OC)c(OC)c1)C(O)C2=O (centres undefined)	inactive
CCOC(=O)c1ccc(NC(=O)CSCc2ccco2)cc1	inactive
Cc1ccc2nc(NC(=O)Cn3cc4c(n3)CCCCC4)sc2c1	inactive
CC(=O)[C@H]1CC[C@H]2[C@@H]3CCC4=CC(=O)CC[C@]4(C)[C@H]3CC[C@]12C	96.7% (active)
COc1ccc(C2CC(c3ccc(Cl)cc3Cl)n3nc(N)nc3N2)cc1 (centres undefined)	inactive
CCOC(=O)c1[nH]c2ccc(C)cc2c1NC(=O)CN1CCCCC1	inactive
COc1ccc(Cc2nc(-c3ccc(NC(=O)c4cccnc4)cc3)no2)cc1	inactive
COCCCNC(=O)CCn1c(=O)c2ccccc2n(CC(=O)Nc2ccc(C)cc2C)c1=O	inactive
COC(=O)c1sc(NC(=O)COc2ccccc2OC)nc1C	inactive
Cc1ccc(S(=O)(=O)N2CCCC2)cc1S(=O)(=O)N1CCCC1	inactive
CCC1CCCCN1S(=O)(=O)c1ccc(C(=O)Nc2nnc(-c3cccs3)o2)cc1 (centres undefined)	inactive
CCOC(=O)c1cccc(NC(=O)CSc2nc3cccnc3n2C)c1	inactive
Cc1nn(-c2ccc(F)cc2)c2c1cc(C#N)c1nc3ccccc3n12	inactive
CCOC(=O)c1cccc(NC2c3ccccc3C(=O)N2Cc2ccco2)c1 (centres undefined)	inactive
COc1cc(C2Nc3cccc4cccc(c34)N2)cc(OC)c1O	73.4% (active)
